# Assay results published in ChEMBL document CHEMBL3988442, “University of Dundee, Small-Polar-MMV Screening Library” (2021).
# In all, about 38,000 compounds went through this assay and about 1,200 (3.2%) showed an effect of 50% or more. The median lay at about -58%. This excerpt belongs to a sample that is enriched for strong results.
# Tested on: Plasmodium falciparum
# Assay: Calibr Malaria Delayed Death Assay SOP
# Format: functional, organism-based
# Set-up: scale not given: in the data most compounds retested in dose-response had high values
# Conditions: concentration 4.99e-06 (unit not given; other assays of the set use mol/L)
row,SMILES,Percent Effect [%]
1,CCC(NC(=O)C1CCN(C(C)C)CC1)c1cn2cccnc2n1 (stereo not drawn),-73.6
2,CCCNCc1ccc(-c2cc(N)nc3[nH]ccc23)cc1,71.86
3,COc1ccccc1CNC(C)c1ccc2[nH]c(=O)[nH]c2c1 (stereo not drawn),-107.7
4,COCCn1c2c(ccc1=O)CCN(C(=O)NC1CC1)CC2,-102.5
5,CC(Nc1ccc(Br)cc1)c1nc(C2CC2)no1 (stereo not drawn),-70.57
6,O=C(Cc1ccn[nH]1)N1CCc2cc(Br)sc2C1,-31.09
7,COCC(=O)NCC1CCN(Cc2ccsc2)CC1,-175
8,CCOCC1CN(C(=O)c2cccn2C)Cc2cnn(CC3CC3)c21.O=C(O)C(F)(F)F (stereo not drawn),56.84
9,CCS(=O)(=O)N1CC(c2nc(-c3ccsc3)no2)C1,-143.6
10,Cc1cccc(CN2CC[C@@H]3[C@@H]2CCN3C(=O)c2cc(C)oc2C)n1.O=C(O)C(F)(F)F,-98.87
11,O[C@@H]1CN(Cc2cc(Cl)cc3cccnc23)C[C@@H]1O,-71.8
12,Cc1n[nH]cc1CNC1(Cc2ccc(Br)cc2)CCCCC1,36.65
13,Cc1oc(-c2cccc(F)c2F)nc1CN(C)CCO,-89.89
14,CC(C)NC(=O)c1nnn(-c2ccccc2)c1C1CC1,-103.7
15,CC(C)CN1CCC(NCCNc2cccnc2)CC1,78.75
16,CC(C)NC(=O)CCN1CCCC1c1cccc2c1OCCO2 (stereo not drawn),52.1
17,CN(C)CC1(O)CCCN(C(=O)Cn2nc3ccccc3n2)CC1 (stereo not drawn),-95.76
18,Fc1cccc(N2CCCC3(CN(Cc4nccs4)CCO3)C2)c1.O=C(O)C(F)(F)F.O=C(O)C(F)(F)F (stereo not drawn),-4.725
19,Cn1cc(C2=CCN(CCCC(=O)Nc3ccc(C#N)cc3)CC2)cn1,-71.5
20,Cc1n[nH]c(C)c1-c1cc(-c2cccc(O)c2)nc(N)c1C#N,-75.89
21,Fc1cccc(-n2ccc(CN3CCCCC3Cn3cncn3)n2)c1 (stereo not drawn),-49.02
22,Cc1ccc(C)n1-c1c(C(=O)NCC(c2ccsc2)N(C)C)cnn1C (stereo not drawn),-29.69
23,Cc1ncc(CN2CCOCC2)c2cc(C(=O)c3ccc(Br)cc3)oc12.Cl,-6.646

row,SMILES,Percent Effect [%]
1,O=c1n(CCNCc2ccc3ccccc3c2)nc2ccccn12,-86.86
2,NC(=O)c1ccccc1NC(=O)CCN1CCN(CCO)CC1,-1.535
3,Cc1cc(C)cc(NCCC(=O)NC2CCCCC2)c1,-32.74
4,CC(C)N(CCNC(=O)c1[nH]nc2ccc(I)cc12)C(C)C,86.77
5,CC(C)(O)CSCCNC(=O)c1ccc(F)cc1Cl,-61.07
6,Cc1cccc(C(=O)N2CC[C@@H]3CN(c4ncccn4)CCO[C@@H]3C2)c1,3.612
7,CCN(CC1CN(Cc2ncc[nH]2)CCO1)c1cccnn1 (stereo not drawn),-7.517
8,Cc1nc(C(=O)N(C)CC2CC2)nn1-c1ccccc1C(C)C,-82.1
9,CC(C)COCCC(=O)NCCC(=O)N1CCN(c2ccccn2)CC1,-146.7
10,c1ccc(CNc2ncc(CN3CCCN4CCC[C@H]4C3)cn2)cc1,-75.33
11,COc1cc2c(cc1CNC(=O)C(C)n1ccnc1C(C)C)CCC2 (stereo not drawn),59.1
12,Cc1ccc(CNC2CC3(CCN(CCO)CC3)c3ccccc32)s1.O=C(O)C(F)(F)F.O=C(O)C(F)(F)F (stereo not drawn),84.71
13,COc1ccc(O[C@H]2COCCN(Cc3c[nH]c4ccccc34)C2)cc1,-21.41
14,CS(=O)(=O)Nc1nn(Cc2ccc(F)cc2)cc1Br,-19.12
15,COc1ccc(-c2cc(CNc3ncnc4c3CCNCC4)no2)cc1,13.56
16,Fc1ccc(CN2CCCC3(CCN(Cc4ncc[nH]4)C3)C2)cc1F (stereo not drawn),59.25
17,CC(C)N1CCC2(CC1)CC(NCc1ccccn1)c1ccccc1O2.O=C(O)C(F)(F)F.O=C(O)C(F)(F)F.O=C(O)C(F)(F)F (stereo not drawn),70.65
18,Cc1cc(C(=O)Nc2cnn(CC(F)(F)F)c2)nc(N2CCOCC2)n1,-108.9
19,O=S1(=O)c2cccnc2OC(COc2ccccc2)CN1CC1CC1 (stereo not drawn),-105.2
20,CC1CCCN(CCNC(=O)c2ccn(-c3ccc(F)cc3)n2)C1 (stereo not drawn),48.64
21,O=C(c1ccn(-c2ccc(F)cc2)n1)N(CCO)Cc1cccnc1,-20.41
22,Cc1ccc(C(=O)NCc2cc(F)ccc2N2CCCN(C)CC2)o1,33.96
23,Cc1cc(C)nc(N(C)CCN(C)C2CCCC2)n1,27.63

row,SMILES,Percent Effect [%]
1,CCC(=O)N(C)C1CCN(Cc2ncc(C)c(OC)c2C)CC1,-107.4
2,CN(Cc1ccco1)[C@@H]1CN(Cc2cnn(C)c2)[C@@H]2CCCO[C@H]12.O=C(O)C(F)(F)F.O=C(O)C(F)(F)F,23.66
3,O=C(NCCN1CCOCC1)c1ccc(-n2ccc3ccccc32)s1,6.644
4,Cc1sc2nc(C(F)(F)F)nc(N3CCN(S(C)(=O)=O)CC3)c2c1C,-77.64
5,O=C(NCc1cc2n(n1)CCCNC2)C1(c2ccc(Cl)cc2)CCC1,-15.95
6,COc1ccc2ccccc2c1CNCC1CCS(=O)(=O)C1.Cl (stereo not drawn),66.1
7,CN(Cc1cc(F)cc2cccnc12)CC1CCN(CCO)CC1,84.26
8,CC1CCCN(C(=O)Nc2cccc(CN3CCOC3=O)c2)C1 (stereo not drawn),-90.51
9,CC(NC(=O)N1CCN(c2cccs2)CC1)c1ccncc1 (stereo not drawn),-36.24
10,CCC(c1ccc(F)cc1F)N1CCN(CCO)CC1 (stereo not drawn),33.11
11,CCCc1nc(N2CCCC(C)C2)c2c(n1)c(C)nn2CC (stereo not drawn),-54.34
12,CC(c1ccc(F)cc1F)N1CCN(Cc2nccn2C)CC1 (stereo not drawn),-23.71
13,Cc1ccc(-c2n[nH]cc2CNCC2CCN(CC(C)O)CC2)cc1 (stereo not drawn),-46.8
14,CCc1nc(CN2CCCN(Cc3noc(C4CC4)n3)CC2)cs1,-72.76
15,Cc1n[nH]c2ncc(CNC3CCN(Cc4ccccn4)CC3)cc12.Cl,-31.75
16,Cc1cccc(NC(=O)C(C)Oc2ccc3c(c2)OCO3)n1 (stereo not drawn),-110.7
17,Nc1cc(-c2ccc(C(=O)O)cc2O)c2cc[nH]c2n1,-36.07
18,Cc1ccc(N2CCC(C(=O)NC3CCc4nccn4C3)CC2)nc1 (stereo not drawn),-14.8
19,COc1ncccc1CN1C[C@@H]2COC[C@]2(COc2ccccn2)C1.O=C(O)C(F)(F)F.O=C(O)C(F)(F)F.O=C(O)C(F)(F)F,-20.51
20,CN(C)CC(=O)N1CCC2(CCc3ccc(-c4ccncc4)cc32)CC1.O=C(O)C(F)(F)F.O=C(O)C(F)(F)F,-49.14
21,CCn1c(C)cc(C(=O)N2CCC(Nc3ccc(C)nn3)CC2)c1C,-49.09
22,CCOc1cccc(CNc2ccccc2C(=O)OC)c1O,-51.83
23,CCN1CCN(c2ccc(F)cc2C(C)NCc2ccnn2C)CC1 (stereo not drawn),75.25

row,SMILES,Percent Effect [%]
1,Cc1ccc(CNC(=O)C2CCNC(=O)C2)c(OCCC(C)C)c1 (stereo not drawn),-137.1
2,COc1ccc(Oc2ccc(C(F)(F)F)cn2)cc1CN1CCCC1,49.66
3,Cc1nnc2ccc(OCCNS(=O)(=O)c3cccs3)nn12,-74.14
4,CCN(CC)C1CCN(C(=O)NCc2c(C)noc2C)CC1,-63.79
5,O=C(O)C(F)(F)F.O=C1[C@H]2CN(S(=O)(=O)c3ccccc3)C[C@H]2CN1Cc1cccnc1,0.7029
6,NC(=O)c1ccc(N2CCCCC2)c(NC(=O)c2cc(Br)ccc2Cl)c1,-37.22
7,Cc1ccc(CN(C)C(=O)c2n[nH]c(N)c2-c2ccccc2)o1,-66.55
8,CC(C)NC(=O)N1CCN(C(=O)c2ccco2)CC2(CC(=O)N(C)C2)C1 (stereo not drawn),-8.212
9,Fc1ccc(Cc2cccc(C3CCN(C4CCOCC4)CC3)n2)cc1,38.56
10,Fc1ccc(Sc2ccccc2CNC2=NCCN2)cc1.I,79.96
11,Cc1cccc(C(C)C)c1NC(=O)NCCN(C(C)C)C(C)C,37.4
12,COc1ccc2[nH]cc(-c3ccnc(N4CCC(C)CC4)n3)c2c1,-185.2
13,CC(C)(C)C1CC(=O)Nc2c1cnn2Cc1ccco1 (stereo not drawn),-56.11
14,CN(CCO)CC1COCCN1C(=O)C1CCCCC1.O=CO (stereo not drawn),-110.9
15,Cc1ccc(NCCCc2c(C)noc2C)nn1,-93.73
16,O=C(NC1CCCN(CCCc2ccccc2)C1)c1ccncc1 (stereo not drawn),-32.27
17,COCCn1ccnc1C1CCN(C(=O)CSc2nnc(C)s2)CC1,-110.9
18,Cc1nc(C2CCCN2C(=O)CCCn2cncn2)no1 (stereo not drawn),-14.54
19,Cc1cc(C)cc(CN2CCN(Cc3cc(C#N)n(C)c3)CC2=O)c1,14.32
20,Cn1cnc(S(=O)(=O)N2CC3(CCN(c4ccccc4)C3)C2)c1.O=C(O)C(F)(F)F,1.109
21,COC1CCN(C(=O)Cn2ncc(N3CCCCC3)cc2=O)C1 (stereo not drawn),-24.14
22,OCCNc1nc(NCc2cccnc2)nc2nccnc12,-78.22
23,CC(C)C(=O)NC1CCN(c2cccc(OC(F)(F)F)c2)C1=O (stereo not drawn),-46.04

row,SMILES,Percent Effect [%]
1,Cc1cc(C)nc(NC2CCC(=O)N(C)C2)n1 (stereo not drawn),-38.75
2,CN1CCC(N(C)C(=O)Nc2ccc(Cl)cc2)CC1,-68.4
3,CC1CN(C(=O)NCCNc2cnccn2)CCO1 (stereo not drawn),-97.79
4,CC(C)C(=O)N1CCC2(CN(CC3CCCC3)C2)C1.O=C(O)C(F)(F)F,-72.67
5,CC[C@H](C)[C@H](N)C(=O)Nc1nc(-c2cnc(N3CCOCC3)nc2)cs1,-43.38
6,Cc1ccc(S(=O)(=O)Cc2nnc(C)n2C)cc1,-134.3
7,O=C(O)C(F)(F)F.O=C(O)C(F)(F)F.c1cncc(CO[C@H]2CN(Cc3ccco3)[C@@H]3COC[C@H]23)c1,-20
8,Cc1cc(C)n(C2CN(CC(=O)N(C)Cc3ccsc3)C2)n1,24.51
9,COc1ccccc1N1CCC(CNS(=O)(=O)c2cccs2)C1 (stereo not drawn),4.169
10,COc1ccccc1C(=O)N1CCCC1c1ncc2c(n1)CCNC2.Cl (stereo not drawn),-133.7
11,O=C(CN1CCCC1Cn1cncn1)NCC1(c2ccccc2)CC1 (stereo not drawn),-28.68
12,Cc1ccc(CN2CC[C@H]3[C@H](CC(Cn4cccn4)N3C)C2)s1.O=C(O)C(F)(F)F.O=C(O)C(F)(F)F.O=C(O)C(F)(F)F (stereo partly drawn),62.61
13,O=C(CCc1cccnc1)N1CCC2(CCN(CC3CCCC3)C2)C1.O=C(O)C(F)(F)F.O=C(O)C(F)(F)F (stereo not drawn),15.87
14,Cc1cc(NCCC(=O)NC2CCCCC2)nc(-c2ccncc2)n1,-22.05
15,NCC1Cc2cccc(-c3ccc(O)c(F)c3)c2O1 (stereo not drawn),82.73
16,CN(C)CCN1CCN(Cc2nccs2)Cc2cccnc21.O=C(O)C(F)(F)F.O=C(O)C(F)(F)F.O=C(O)C(F)(F)F,5.575
17,Cc1nc(NC(=O)NCCCN2CCC(C(N)=O)CC2)sc1C,-93.87
18,Cc1cc(CN2CCC(c3nccn3C(C)C)CC2)ccc1F,18.24
19,COc1cc(CNC(C)c2cccc(Cl)c2)cc(OC)c1OC (stereo not drawn),62.46
20,COC(=O)CC(C1=Cc2ccccc2OC1)c1oc(C)cc(=O)c1O (stereo not drawn),-54.1
21,Cc1cc(N2CCC(O)(CN(C)C)C2)c2cc3c(cc2n1)OCO3 (stereo not drawn),89.44
